# Measurements: the supplement of paper PMC8728848
# The entries come from a sample that favours the strongest signals as a whole.
# Columns and labels:
# Assay in all cases: glycan array binding signal (z-score within array); higher = stronger binding
# [1] = tested on: Fuc(a1-2)Gal(b1-4)GlcNAc(b1-3)[Fuc(a1-2)Gal(b1-4)GlcNAc(b1-6)]GalNAc; conditions: glycan notation: IUPAC condensed, linker removed
# In short: (§1)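 Arrays were curated from the Consortium for Functional Glycomics database, 3228 in total, and kept only where the protein sequence was available. Binding is expressed as a within-array Z-score. This score was averaged across arrays of the same protein sequence at different concentrations or buffers and across linkers, and negative values can be read as non-binding.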
# [2] = tested on: Fuc(a1-2)Gal(b1-4)GlcNAc(b1-3)GalNAc; conditions: glycan notation: IUPAC condensed, linker removed
# In short: as §1
# [3] = tested on: Fuc(a1-2)Gal(b1-4)GlcNAc(b1-2)[Fuc(a1-2)Gal(b1-4)GlcNAc(b1-4)]Man(a1-3)[Fuc(a1-2)Gal(b1-4)GlcNAc(b1-2)Man(a1-6)]Man(b1-4)GlcNAc(b1-4)GlcNAc; conditions: glycan notation: IUPAC condensed, linker removed
# In short: as §1
# [4] = tested on: Fuc(a1-2)Gal(b1-4)GlcNAc; conditions: glycan notation: IUPAC condensed, linker removed
# In short: as §1
# [5] = tested on: Fuc(a1-2)Gal(b1-4)GlcNAc(b1-3)Gal(b1-4)GlcNAc(b1-2)Man(a1-3)[Fuc(a1-2)Gal(b1-4)GlcNAc(b1-3)Gal(b1-4)GlcNAc(b1-2)Man(a1-6)]Man(b1-4)GlcNAc(b1-4)GlcNAc; conditions: glycan notation: IUPAC condensed, linker removed
# In short: as §1
# [6] = tested on: Fuc(a1-2)Gal(b1-4)GlcNAc(b1-2)Man; conditions: glycan notation: IUPAC condensed, linker removed
# In short: as §1
# [7] = tested on: Fuc(a1-2)Gal(b1-4)GlcNAc(b1-3)Gal(b1-4)GlcNAc(b1-3)Gal(b1-4)GlcNAc; conditions: glycan notation: IUPAC condensed, linker removed; mutation: R125K
# In short: as §1
# [8] = tested on: Fuc(a1-2)Gal(b1-4)GlcNAc(b1-3)Gal(b1-4)GlcNAc; conditions: glycan notation: IUPAC condensed, linker removed; mutation: R125K
# In short: as §1
# [9] = tested on: Fuc(a1-2)Gal(b1-4)GlcNAc(b1-3)[Fuc(a1-3)[Gal(b1-4)]GlcNAc(b1-6)]Gal(b1-4)Glc; conditions: glycan notation: IUPAC condensed, linker removed
# In short: as §1
# [10] = tested on: Fuc(a1-2)Gal(b1-4)GlcNAc(b1-6)GalNAc; conditions: glycan notation: IUPAC condensed, linker removed
# In short: as §1
# PILRb (Mus musculus), Q2YSF2, sequence (Q2YSF2 entry or part of it): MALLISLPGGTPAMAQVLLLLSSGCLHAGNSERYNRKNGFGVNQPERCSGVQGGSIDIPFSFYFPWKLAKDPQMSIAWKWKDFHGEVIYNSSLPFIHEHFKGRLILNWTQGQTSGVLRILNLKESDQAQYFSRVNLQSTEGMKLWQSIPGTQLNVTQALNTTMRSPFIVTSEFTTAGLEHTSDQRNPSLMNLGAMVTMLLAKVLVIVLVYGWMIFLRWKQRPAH
# Neurocan (Homo sapiens), O14594, sequence (O14594 other isoform, or with tags, fused parts or gaps): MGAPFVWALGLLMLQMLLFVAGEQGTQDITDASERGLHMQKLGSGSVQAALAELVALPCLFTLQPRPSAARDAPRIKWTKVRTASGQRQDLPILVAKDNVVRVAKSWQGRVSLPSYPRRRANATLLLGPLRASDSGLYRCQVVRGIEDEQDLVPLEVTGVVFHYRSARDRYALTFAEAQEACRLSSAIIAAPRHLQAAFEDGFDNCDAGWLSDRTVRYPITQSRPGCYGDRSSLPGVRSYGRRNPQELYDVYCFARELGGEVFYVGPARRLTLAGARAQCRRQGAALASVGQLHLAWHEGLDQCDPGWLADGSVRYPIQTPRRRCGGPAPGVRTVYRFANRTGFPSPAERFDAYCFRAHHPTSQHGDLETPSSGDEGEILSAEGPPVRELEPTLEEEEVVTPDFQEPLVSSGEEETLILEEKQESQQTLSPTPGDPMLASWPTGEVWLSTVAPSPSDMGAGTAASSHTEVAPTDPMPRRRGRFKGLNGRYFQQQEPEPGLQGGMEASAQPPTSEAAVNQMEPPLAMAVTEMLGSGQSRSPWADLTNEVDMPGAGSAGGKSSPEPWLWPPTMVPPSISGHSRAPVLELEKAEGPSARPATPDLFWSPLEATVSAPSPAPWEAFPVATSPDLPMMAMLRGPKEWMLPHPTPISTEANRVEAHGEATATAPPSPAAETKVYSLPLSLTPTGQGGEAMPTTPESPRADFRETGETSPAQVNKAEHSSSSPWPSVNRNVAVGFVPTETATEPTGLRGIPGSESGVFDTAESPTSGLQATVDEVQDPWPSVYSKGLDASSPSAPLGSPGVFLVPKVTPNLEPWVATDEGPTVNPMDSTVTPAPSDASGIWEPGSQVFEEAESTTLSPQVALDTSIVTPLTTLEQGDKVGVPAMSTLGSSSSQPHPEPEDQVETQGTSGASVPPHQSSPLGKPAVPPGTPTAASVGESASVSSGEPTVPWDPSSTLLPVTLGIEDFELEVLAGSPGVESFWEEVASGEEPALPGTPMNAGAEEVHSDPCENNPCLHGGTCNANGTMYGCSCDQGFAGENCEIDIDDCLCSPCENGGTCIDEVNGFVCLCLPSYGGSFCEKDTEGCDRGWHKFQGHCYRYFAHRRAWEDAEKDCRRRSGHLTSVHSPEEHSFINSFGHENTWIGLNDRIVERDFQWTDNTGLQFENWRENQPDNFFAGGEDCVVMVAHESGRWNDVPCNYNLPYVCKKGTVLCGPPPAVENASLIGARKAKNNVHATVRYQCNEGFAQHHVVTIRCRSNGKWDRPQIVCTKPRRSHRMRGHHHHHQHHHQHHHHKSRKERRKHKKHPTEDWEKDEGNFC
# CHI3L1 (Homo sapiens), P36222, sequence (P36222 whole entry): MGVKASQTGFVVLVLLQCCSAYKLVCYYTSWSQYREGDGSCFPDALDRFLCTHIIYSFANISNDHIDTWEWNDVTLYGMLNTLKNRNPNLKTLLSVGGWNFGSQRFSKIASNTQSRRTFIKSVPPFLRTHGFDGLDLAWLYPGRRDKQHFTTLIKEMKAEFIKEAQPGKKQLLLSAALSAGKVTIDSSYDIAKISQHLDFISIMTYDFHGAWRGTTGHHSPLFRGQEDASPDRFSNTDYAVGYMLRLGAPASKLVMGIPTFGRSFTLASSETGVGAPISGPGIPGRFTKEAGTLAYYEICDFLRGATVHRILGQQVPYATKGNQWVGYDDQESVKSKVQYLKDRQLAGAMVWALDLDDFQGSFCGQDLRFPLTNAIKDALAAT
substance,measurement,setting,value
"CHI3L1 (Homo sapiens), P36222",glycan array binding signal (z-score),[1],-0.129
"PILRb (Mus musculus), Q2YSF2",glycan array binding signal (z-score),[2],-0.066
"Neurocan (Homo sapiens), O14594",glycan array binding signal (z-score),[3],0.982
"HARE (Homo sapiens), Q8WWQ8",glycan array binding signal (z-score),[4],2.62
MpAFP RI GFP (Marinomonas primoryensis),glycan array binding signal (z-score),[5],1.06
"Siglec-8 (Homo sapiens), Q9NYZ4",glycan array binding signal (z-score),[6],-0.065
same,glycan array binding signal (z-score),[7],-0.32
same,glycan array binding signal (z-score),[8],-0.565
same,glycan array binding signal (z-score),[9],-0.102
same,glycan array binding signal (z-score),[10],0.139
same,glycan array binding signal (z-score),[4]; mutation: R125K,-0.001
